From PubChem
Rows were chosen to be rich in hits. Some 1.3% of all compounds tested hit in one or more screens of this group.
AmpC inh detg = AmpC beta-lactamase inhibition with detergent present. AmpC hydrolysis of nitrocefin, absorbance 480 nm, 0.01% Triton. Potency, µM (doses to about 114 µM), usual class: inhibitors. P00811. AID 485294. 0.041% of 370,000 active; also: nearly all actives have a fitted effect of over 25% in size
Target sequence (P00811 whole entry, looked up): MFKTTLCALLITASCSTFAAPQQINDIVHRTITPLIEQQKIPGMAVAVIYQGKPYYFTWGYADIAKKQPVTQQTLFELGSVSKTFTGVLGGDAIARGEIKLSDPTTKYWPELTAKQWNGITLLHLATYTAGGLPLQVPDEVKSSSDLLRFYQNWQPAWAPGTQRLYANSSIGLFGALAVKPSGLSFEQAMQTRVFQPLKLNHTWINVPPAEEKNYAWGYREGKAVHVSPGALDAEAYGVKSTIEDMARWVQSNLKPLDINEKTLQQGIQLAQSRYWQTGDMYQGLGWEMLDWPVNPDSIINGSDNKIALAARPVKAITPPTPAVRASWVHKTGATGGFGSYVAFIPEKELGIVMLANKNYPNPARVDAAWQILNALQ
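AmpC (5.3 nM in the dispensed reagent) in 20 mM phosphate pH 7.0 with 0.01% (detergent screen) or 0.0001% Triton X-100 was preincubated with compounds for 15 min at room temperature. Nitrocefin was then added from an 800 uM solution, and hydrolysis was followed at 480 nm.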
AMA1-RON2 inh = AMA1-RON2 (P. falciparum) interaction inhibition | AlphaScreen AMA1-biotinylated RON2 peptide binding | Potency, µM (series often up to 58.2 µM), actives largely listed as inhibitors | 0.2% of 360,000 active; also: nearly all actives have a fitted effect of over 45% in size
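AMA1 (3D7) with his tag at 25 nM final met compounds first, then biotinylated RON2 peptide at 25 nM; detection used donor plus acceptor beads, 10 µg/mL apiece, read by AlphaScreen after 30 min at room temperature.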
AmpC inh no detg = inhibitors of E. coli AmpC beta-lactamase without detergent | Potency, µM (top dose mostly 57.1 µM), most hits filed as inhibitors | AmpC nitrocefin hydrolysis, absorbance 480 nm, 0.0001% Triton | 0.52% of 330,000 active; also: nearly all actives have a fitted effect of over 20% in size
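AmpC (5.3 nM in the dispensed reagent) in 20 mM phosphate pH 7.0 with 0.01% (detergent screen) or 0.0001% Triton X-100 was preincubated with compounds for 15 min at room temperature. Nitrocefin was then added from an 800 uM solution, and hydrolysis was followed at 480 nm.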
Giardia FBPA inh-1 = Giardia lamblia aldolase inhibition | A8B2U2 | purified Giardia FBPA | Potency, µM (doses to about 59.6 µM), most hits filed as inhibitors | 0.71% of 290,000 active | AID 2451; also: nearly all actives have a fitted effect of over 55% in size
Target sequence (A8B2U2 whole entry, looked up): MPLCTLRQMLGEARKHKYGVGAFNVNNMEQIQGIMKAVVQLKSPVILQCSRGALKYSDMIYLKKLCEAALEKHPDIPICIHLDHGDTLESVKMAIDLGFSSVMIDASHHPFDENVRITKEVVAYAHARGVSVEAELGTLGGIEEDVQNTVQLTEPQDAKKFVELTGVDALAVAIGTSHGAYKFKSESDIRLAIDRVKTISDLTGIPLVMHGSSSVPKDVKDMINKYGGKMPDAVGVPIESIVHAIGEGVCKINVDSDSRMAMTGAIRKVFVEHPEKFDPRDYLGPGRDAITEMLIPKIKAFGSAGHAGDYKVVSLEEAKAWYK
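Giardia FBPA (40 nM reagent) was preincubated 10 min at RT with compound (up to 57.5 uM final), then substrate plus GAPDH/TPI/NAD/arsenate coupling system with diaphorase/resazurin was added; resorufin fluorescence (525/598 nm) was read after 20 min.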
LmPK inhibitor = inhibitors of Leishmania mexicana pyruvate kinase | Q27686 | purified LmPK, Kinase-Glo ATP luminescence, 1 h | Potency, µM (titrated, usually from 57.5 µM), hits mostly inhibitors | 0.37% of 290,000 active
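Pyruvate kinase activity monitored as ATP production (luciferase luminescence). Conditions: 0.1 nM enzyme, 0.5 mM PEP, 0.1 mM ADP, 1 h, RT; normalized against uninhibited and no-enzyme wells.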
Giardia growth = Giardia lamblia growth inhibition | AID 2785 | Potency, µM (series often up to 57.5 µM), most hits filed as inhibitors | 5% of 1,500 active | Giardia lamblia trophozoite growth inhibition | shares compounds with Giardia FBPA inh-1;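 also: trophozoites exposed to compound for 48 h at 37 °C; nearly all actives have a fitted effect of over 70% in size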
Mammalian tox = toxic to mammalian cells in Giardia aldolase counter-screen; 4% of 1,500 active; shares compounds with Giardia FBPA inh-1; AID 2786; mammalian cell viability counter-screen, qHTS; Potency, µM (series often up to 57.5 µM), actives largely listed as inhibitors;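 also: Chinese hamster ovary cells used as mammalian cytotoxicity surrogate; viability measured as cellular ATP by luminescence; compound exposure lasted 48 h before reading; nearly all actives have a fitted effect of over 60% in size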
Giardia FBPA inh-2 = confirmation of Giardia fructose-bisphosphate aldolase inhibitors; purified Giardia aldolase enzyme activity, qHTS; AID 2787; shares compounds with Giardia FBPA inh-1; 5% of 1,500 active; Potency, µM (series often up to 57.5 µM), most hits filed as inhibitors; also: nearly all actives have a fitted effect of over 45% in size
Rabbit FBPA inh = rabbit FBP aldolase inhibition by Giardia aldolase hits | shares compounds with Giardia FBPA inh-1 | Rabbit muscle FBPA enzyme inhibition, selectivity counter-screen | Potency, µM (top dose mostly 57.5 µM), most hits filed as inhibitors | 4% of 1,500 active; also: nearly all actives have a fitted effect of over 60% in size
GAPDH coupling = counter-screen for Giardia aldolase inhibitors: GAPDH coupling enzyme; shares compounds with Giardia FBPA inh-1; GAPDH coupling enzyme counterscreen, biochemical, qHTS; Potency, µM (top dose mostly 57.5 µM), usual class: inhibitors; 6% of 1,500 active; AID 2795; also: nearly all actives have a fitted effect of over 55% in size
A number is an active result; n = inactive; u = inconclusive; x = no result given; ! = not confirmed by another sample; [ ] = remark or other dose. Calls follow the shape of the dose curve; as a rule, active = well fitted curve in the direction sought with a large enough effect; inconclusive = small, poorly fitted or top-dose-only effect, or another doubt; inactive = no such curve, though single readings can be large; an effect the other way counts as inactive or inconclusive.

SMILES	AmpC inh detg	AMA1-RON2 inh	AmpC inh no detg	Giardia FBPA inh-1	LmPK inhibitor	Giardia growth	Mammalian tox	Giardia FBPA inh-2	Rabbit FBPA inh	GAPDH coupling
C[C@H](CO)N1C[C@H](C)[C@H](CN(C)S(=O)(=O)c2cccs2)OCc2cnnn2CCCC1=O	x	n	x	x	x	x	x	x	x	x
COc1ccc(CN2CCN(Cc3ccccc3F)CC2)cc1OC	u	u	n	15.8µM	n	n	n	n	n	n
CCN1CCN(CC(=O)Nc2c(OC)cccc2OC)CC1	n	n	n	12.6µM	n	n[10.4 µM]	n	n	n	n
Cc1cc(C)c(O)c(N)c1	n	x	n	19.9µM	n	n[10.4 µM]	n	u	u	n
COCCN(C(=S)Nc1ccc(OC)c(Cl)c1)C1CCN(C(C)C)CC1	n	n	n	11.2µM	n	u	n	n	n	n
COC(=O)c1sc(NC(=S)NC(=O)c2cccc(Br)c2)nc1C	u	n	n	11µM	n	n	n	n	n	n
Cc1ccc(-c2c(C)n3c4c(=O)n(C)c(=O)n(C)c4nc3n2-c2cccc(O)c2)cc1	n	x	x	x	x	x	x	x	x	x
CCOC1CCCC(n2cnc3c(=S)nc[nH]c32)O1 (configuration not stated)	x	n	x	x	x	x	x	x	x	x
Cc1ccc(S(=O)(=O)N2CCOCC2)cc1NC(=O)Cn1nnc(-c2ccccc2)n1	x	n	x	x	x	x	x	x	x	x
C=CCc1cc(C)ccc1OCCOCCN1CCN(C)CC1	n	n	n	15.8µM	n	n	n	n	n	n
COc1cc(CN2CCN(C(=O)c3ccccc3F)CC2)cc(OC)c1OC	n	u	n	28µM	n	n[10.4 µM]	n	n	n	n
COc1ccc(C)cc1S(=O)(=O)Nc1cccc(-c2ccc(N3CCCC3)nn2)c1	n	x	x	x	x	x	x	x	x	x
CCCS(=O)(=O)NC(=O)C1(C)CCCN(C(=O)c2c(-c3ccccc3)noc2C)C1 (configuration not stated)	x	n	x	x	x	x	x	x	x	x
OCC1CCCC(n2cnc3c(=S)nc[nH]c32)O1 (configuration not stated)	n	n	n	3.97µM	n	n	n	n	n	u
Cc1ccc(C2/C(=C(/O)c3ccc(Br)cc3)C(=O)C(=O)N2Cc2ccco2)o1 (configuration not stated)	n	n	n	19.9µM	n	u	n	n	n	n
O=P(O)(O)CP(=O)(O)O	n	x	n	6.3µM	n	n	n	n	n	n
COC(=O)C/C=N/N=C1/NC(=O)/C(=C/C(=O)O)S1	n	n	n	17.7µM	n	n[10.4 µM]	n	n	n	n
CC1(c2ccccc2)NC(=O)N(CC(=O)NNC(=O)c2cccc(Cl)c2)C1=O (configuration not stated)	n	n	n	x	x	x	x	x	x	x
S=c1nc[nH]c2c1ncn2C1CCCC1	n	n	n	3.97µM	n	n	n	n	n	n
COc1ccccc1N1CCN(CC(=O)Nc2ccc3c(c2)OCCO3)CC1	n	u	n	17.7µM	n	n	n	n	n	n
Cc1cc(Cl)c(OCCOCCN2CCN(C)CC2)c(Br)c1	u	u	n	22.4µM	n	n[10.4 µM]	n	n	n	n
C=CCC(NCc1ccccc1)c1ccc(OC)cc1 (configuration not stated)	u	n	n	14.1µM	n	n	n	n	n	n
CCN(CC)c1ccc(NC(=O)CN2C(=O)c3cccnc3Sc3ccccc32)c(C)c1	n	x	x	x	x	x	x	x	x	x
COc1cccc(CN2CCN(Cc3cccc(Oc4ccccc4)c3)CC2)c1OC	n	u	n	16µM	n	n	u	n	n	n
CCN(CC)C(=O)CSc1n[nH]c(=S)n1N	n	n	n	7.06µM	n	n	n	n	n	n
SMILES	AmpC inh detg	AMA1-RON2 inh	AmpC inh no detg	Giardia FBPA inh-1	LmPK inhibitor	Giardia growth	Mammalian tox	Giardia FBPA inh-2	Rabbit FBPA inh	GAPDH coupling
COc1cc(CN2CCN(C(=O)c3cccc4ccccc34)CC2)cc(OC)c1OC	n	n	n	u	n	x	x	x	x	x
O=C(COC(=O)COc1cccc(C(F)(F)F)c1)Nc1ccc(N2CCOCC2)cc1	n	n	n	x	x	x	x	x	x	x
O=C(O)CN(CCN(CC(=O)O)CC(=O)O)CCN(CC(=O)O)CC(=O)O	x	x	x	7.9µM!	x	u	n	u	n	n
CC1CCCCN1S(=O)(=O)c1ccc(C(=O)Nc2nnc(-c3ccncc3)o2)cc1 (configuration not stated)	n	n	n	5µM	n[11.5 µM]	u	u	n	n	n
Cc1cccc(N2CCN(CCCNC(=O)Cn3ncc4c([nH]c5ccccc54)c3=O)CC2C)c1 (configuration not stated)	n	x	x	x	x	x	x	x	x	x
Cc1cc(C(=O)Nc2nc3ccc(S(C)(=O)=O)cc3s2)c(C)o1	n	n	n	n	n	x	x	x	x	x
COc1ccc(NC(=S)N(CCCN2CCC(C)CC2)Cc2cccs2)cc1Cl	n	n	n	15.8µM	n	n[10.4 µM]	n	n	n	n
Cc1c(Br)c(=O)oc2c(Br)c(O)c(O)cc12	n	n	n	u	n	n	n	u	u	n
CCC(Oc1ccccc1)C(=O)Nc1ccccc1C(=O)N1CCOCC1 (configuration not stated)	n	n	n	x	n	x	x	x	x	x
COc1ccc(NC(=O)CCCN2C(=O)CN(C)C2=O)cc1Cl	n	n	n	x	x	x	x	x	x	x
CCN(CC(=O)Nc1c(F)cccc1F)C(=O)c1ccc2c(c1)OCO2	n	n	n	x	x	x	x	x	x	x
COc1ccc(CC(=O)Nc2ccc(S(=O)(=O)N(C)C3CCN(C)CC3)cc2)cc1	n	n	n	x	x	x	x	x	x	x
COC(=O)C1=C(N)OC2=C(C(=O)CCC2)C1c1cccs1 (configuration not stated)	n	u	n	n	n	x	x	x	x	x
CCCCCCCCCCCCCCCCOC[C@H](COP(=O)([O-])OCC[N+](C)(C)C)OC(=O)CCCCCCCC(=O)O	x	x	x	n	x	x	x	x	x	x
N/C(=N\OC(=O)c1ccc(=O)n(Cc2ccccc2)c1)c1ccccn1	n	n	n	n	n	x	x	x	x	x
COc1ccc(CN2CCN(CCCCOc3ccc(Cl)cc3)CC2)c(OC)c1OC	u	u	n[2.29 µM]	18µM	n	n	n	n	n	n
COc1ccc(NC(=O)CSc2nc3ccsc3c(=O)n2CCC(=O)O)cc1	x	n	x	x	x	x	x	x	x	x
Cc1ccc(C(=O)Nc2nnc(-c3ccncc3)o2)cc1	n	n	n	14.1µM	n	n	n	n	n	n
Cc1ccc(OCCOCCN2CCN(C)CC2)c(C(C)(C)C)c1	n	u	n	12.6µM	n	n	n	n	n	n
COCc1cc(C)nc(OCC(=O)N/N=C/c2ccc(-c3cc([N+](=O)[O-])ccc3C)o2)c1C#N	n	n	n	n	n	x	x	x	x	x
CCCCn1c(-c2ccco2)n[nH]c1=S	n	n	n	n	n	x	x	x	x	x
Cc1cc(C)c(C)c(OCCOCCN2CCN(C)CC2)c1	n	n	n	n	n	x	x	x	x	x
